For test [1], the target named is Albumin (Bos taurus) (UniProt P02769). Description: compounds binding labelled BSA control protein – biochemical, small-molecule microarray, Alexa647 label, 635/667 nm fluorescence, artefact control for SMM control protein annotation, profiling panel (AID 1118).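 Further: score merges 667 nm emission intensity and signal-to-noise per printed compound spot.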 As to conditions: BSA-A647 binding, fluorescence 635 nm, higher = more signal.
A short description of test [2]: probe aXIP binding to arrayed compounds – biochemical, NeuroSMM set, 635/667 nm fluorescence, primary screen (AID 1119).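 Further: probe is the protein aXip251-270 applied at 1 µg/mL to compound-printed slides; binding of probe to printed compounds measured as 667 nm fluorescence plus signal to noise.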 As to conditions: small-molecule microarray, higher = more signal, called active from +8 up or from −8 down.
Test [3] can be described thus: probe aNOTCH3 binding on compound microarray – biochemical, small-molecule microarray, 635/667 nm fluorescence, primary screen (AID 1120).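 Further: probe is a biotin-tagged antibody raised against NOTCH3 rather than NOTCH3 protein; score merges spot fluorescence near 667 nm with spot signal to noise.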 As to conditions: higher = more signal.
Test [4] in a line: probe aNOTCH2 binding on compound microarray – biochemical, small-molecule microarray, 635/667 nm fluorescence, primary screen (AID 1121).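 Further: score merges feature fluorescence read at 667 nm with its signal to noise.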 As to conditions: higher = more signal.
Test [5] addresses Carbonic anhydrase 2 (Homo sapiens) (UniProt P00918). Description: compounds binding carbonic anhydrase 2 – biochemical, small-molecule microarray, Alexa647-labelled CAII, profiling panel (AID 1122). As to conditions: CAII-A647 binding fluorescence, higher = more signal.
Test [6] can be described thus: COS7 lysate on small-molecule microarray, probe aHis, 635 nm (AID 1123).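 Further: z-score combines 667nm fluorescence intensity with signal-to-noise per printed compound spot.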 As to conditions: COS7 cell lysate, fluorescence, higher = more signal.
Test [7] in a line: probe aLAP1 signal on lysate-treated microarray – cell lysate, small-molecule microarray, COS7 lysate, primary screen (AID 1124).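 Further: lysate comes from COS7 cells expressing LAP1 and is applied at 0.3 µg/mL; score merges spot fluorescence near 667 nm with signal-to-noise over triplicate slides.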 As to conditions: probe aLAP1, fluorescence, higher = more signal.
Test [8] deals with Sam68 (KHDRBS1). Description: compounds binding KHDRBS1 protein – biochemical, small-molecule microarray, 635 nm fluorescence, primary screen (AID 1125).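 Further: score merges 667 nm channel intensity with signal to noise over triplicate slides.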 Particulars: higher = more signal.
The subject of test [9] is Chordin-like protein 2 (CHRDL2). Description: compounds binding chordin-like 2 – biochemical, small-molecule microarray, 635 nm fluorescence, primary screen (AID 1126).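 Further: printed compound slides probed with Chrdl2 protein at 4 µg/mL for 1 h at 4 C; score merges 667 nm emission intensity with signal to noise over three replicate slides.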 Particulars: fluorescence 635 nm, higher = more signal.
The target in test [10] is Concanavalin-A (Canavalia ensiformis) (UniProt P02866). The experiment in a line: compounds binding concanavalin A lectin – biochemical, small-molecule microarray, Alexa647 label, 635 nm, artefact control for SMM control protein annotation, primary screen (AID 1127).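 Further: z combines 667 nm emission intensity with signal-to-noise across three replicate slides.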 Particulars: ConA-A647 binding fluorescence, higher = more signal.
Sequence of Concanavalin-A (Canavalia ensiformis) (P02866 whole entry, looked up): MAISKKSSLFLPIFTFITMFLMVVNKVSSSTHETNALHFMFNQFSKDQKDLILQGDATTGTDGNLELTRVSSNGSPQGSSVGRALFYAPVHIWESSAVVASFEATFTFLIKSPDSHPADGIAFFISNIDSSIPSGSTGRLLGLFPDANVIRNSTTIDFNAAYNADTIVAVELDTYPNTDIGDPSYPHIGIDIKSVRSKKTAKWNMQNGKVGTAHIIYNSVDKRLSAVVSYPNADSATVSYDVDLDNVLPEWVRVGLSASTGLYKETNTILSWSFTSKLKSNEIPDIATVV

The record followed here is PubChem BioAssay.

Calls of active or inactive are those of the source.

Sequence of Albumin (Bos taurus) (P02769 whole entry, looked up): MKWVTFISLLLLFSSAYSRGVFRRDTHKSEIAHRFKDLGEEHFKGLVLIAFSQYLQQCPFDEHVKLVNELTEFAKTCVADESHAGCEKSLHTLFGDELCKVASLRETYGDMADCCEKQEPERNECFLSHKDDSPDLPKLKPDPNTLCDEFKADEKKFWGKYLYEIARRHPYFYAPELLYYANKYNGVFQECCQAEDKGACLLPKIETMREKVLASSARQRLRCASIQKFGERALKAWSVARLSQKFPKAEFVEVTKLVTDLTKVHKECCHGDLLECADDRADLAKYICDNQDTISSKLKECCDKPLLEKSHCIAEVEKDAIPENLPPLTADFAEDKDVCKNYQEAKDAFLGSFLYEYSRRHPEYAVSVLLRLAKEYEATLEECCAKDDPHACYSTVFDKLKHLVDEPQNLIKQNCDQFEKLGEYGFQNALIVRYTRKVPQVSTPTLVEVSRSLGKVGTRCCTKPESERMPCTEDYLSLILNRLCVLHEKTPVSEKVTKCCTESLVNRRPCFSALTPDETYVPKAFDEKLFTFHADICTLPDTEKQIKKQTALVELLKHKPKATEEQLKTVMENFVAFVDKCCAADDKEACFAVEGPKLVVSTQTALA

In the case of `NC(=O)NCC#Cc1ccc2c(c1)[C@]1(C(=O)N2)[C@H](c2ccc(O)cc2)N2[C@H](c3ccccc3)[C@H](c3ccccc3)OC(=O)[C@H]2[C@@H]1C(=O)N1CCCCCCC1`, the composite z-score is -0.476 in test [1]; 0.976 in test [3]; -0.172 in test [4]; 0.39 in test [5]; 0.594 in test [6]; 0.596 in test [7]. Further, the composite z-score in test [8] worked out at 0.792; in test [9], 0.983; in test [10], 0.848. Besides, in test [2], the composite Z-score was 0.645 (inactive).

Take `COc1ccc(O[C@H]2C=C[C@@H](c3ccccc3)O[C@@H]2COC(=O)CCC(C)=NO[C@H](C)c2cn([C@@H]3COC[C@H]3O)nn2)cc1`: the composite z-score in [1] is 0.454; in [3], -0.015; in test [4] it was -0.211; in test [5], -0.106; in test [6], -0.208; in [7], 0.263. The composite z-score in test [8] was 0.771; in test [9], 0.656; in test [10], 0.427. Further, the composite Z-score in [2] is 0.362 (inactive).

Regarding `CC(=O)OC[C@H]1O[C@H](CCON=C(C)CCC(=O)OC[C@H]2O[C@H](C#Cc3ccccc3)C=C[C@@H]2Oc2ccc(C)cc2)C=C[C@@H]1OC(C)=O`, the composite z-score is 0.208 in test [1]; 0.0322 in [3]; -0.204 in test [4]; -0.085 in test [5]; 0.1 in test [6]; 0.448 in test [7]. The results for the composite z-score in test [8], in [9] and in test [10] were 0.287, 0.401 and 0.194, respectively. The composite Z-score in [2] is 0.131 (inactive).

For the molecule `CO[C@@H]1COC(=O)[C@@H]2CCCN2C(=O)[C@@H](C)COC(=O)[C@H](COCc2ccccc2)NC(=O)CC=C[C@H]1C`, the composite z-score is 0.0307 in [1]; -0.059 in [3]; -0.147 in test [4]; 0.12 in test [5]; 1.35 in [6]; -0.0015 in test [7]. Further, the figures for the composite z-score in test [8], in test [9] and in test [10] were 0.813, 0.611 and 0.379, respectively. In addition, the composite Z-score in [2] was -0.413 (inactive).

As for `C=C(CCCC)C(=O)CC[C@@H](OC(C)=O)c1cccc(OCCO)c1`, the composite z-score in test [1] is -0.528; in [3] it was -0.0933; in test [4], -0.193; in test [5], 0.767; in test [6] it was -0.022; in test [7], 0.953. Besides, the composite z-score is -0.106 in test [8], 0.582 in [9] and 0.259 in [10]. Moreover, the composite Z-score in test [2] was 0.0491 (inactive).

For `O=C1[C@H]2[C@H]3[C@H](O)[C@H](O)CC(=NO[C@@H]4O[C@H](CO)[C@@H](O)[C@H](O)[C@H]4O)[C@@H]3CC[C@H]2C(=O)N1Cc1ccc2c(c1)OCO2`, the composite z-score in test [1] was -0.037; in [3], -0.004; in test [4] it was -0.18; in test [5] it was 0.376; in [6], 0.542; in test [7] it was -0.211. Moreover, the composite z-score amounted to 0.907 in test [8], 0.538 in test [9] and 0.211 in test [10]. The composite Z-score in test [2] is 0.484 (inactive).

Consider `CCN1C(=O)[C@H]2[C@H]3[C@H](O)C=CC(=O)[C@@H]3CC[C@H]2C1=O`, for which the composite z-score is -0.338 in [1]; 0.0519 in test [3]; -0.117 in test [4]; -0.132 in test [5]; -0.177 in test [6]; 0.402 in [7]. Also, the composite z-score is 0.234 in test [8], 0.587 in test [9] and 0.373 in test [10]. For the same molecule, the composite Z-score in [2] was -0.56 (inactive).

In the case of `Cc1ccc(F)cc1S(=O)(=O)N[C@@H]1CCN(Cc2ccc(CC(C)C)cc2)C1`, the composite z-score in [1] was 0.118; in test [3] it was -0.249; in test [4], -0.208; in test [5] it was 0.013; in test [6], 0.193; in test [7] it was 0.172. In addition, the composite z-score was 0.499 in test [8], 0.266 in test [9] and -1.47 in [10]. Also, in test [2], the composite Z-score was -0.316 (inactive).

For `CC(C)(C)N1C(=O)[C@H]2[C@H]3[C@H](O)[C@H](O)CC(=NOCc4ccccc4)[C@@H]3CC[C@H]2C1=O`, the composite z-score in test [1] was 0.8; in test [3], 0.111; in test [4] it was -0.131; in test [5] it was 0.675; in [6] it was 0.384; in test [7], 0.532. The composite z-score is 1.17 in [8], 0.831 in test [9] and 0.694 in test [10]. In test [2], the composite Z-score was 0.588 (inactive).

Turning to `O=C1C[C@@H](O)[C@@H](O)[C@@H]2[C@@H]3C(=O)N(C4CCCCC4)C(=O)[C@@H]3CC[C@H]12`, the composite z-score was 0.258 in test [1]; 0.0208 in [3]; -0.0761 in test [4]; 0.168 in [5]; 0.323 in test [6]; -0.505 in [7]. Besides, the composite z-score in test [8] was found to be 0.742; in test [9] it was 0.325; in test [10], 0.564. For the same molecule, the composite Z-score in test [2] was -0.236 (inactive).

`CCN1C(=O)[C@H]2[C@H]3[C@H](O)[C@H](O)CC(=NOCC=C(C)CCC=C(C)C)[C@H]3CC[C@H]2C1=O`: the composite z-score in test [1] was -1.33; in test [3], 0.0876; in [4], -0.182; in [5], 0.578; in test [6] it was 0.41; in [7], 0.714. The composite z-score in test [8] is 1.3; in test [9], 1.3; in test [10], -0.0616. Moreover, in test [2], the composite Z-score is -0.768 (inactive).

`CC(CCN1CCc2nc(-c3ccccc3)c(-c3ccccc3)cc2C1)=NOC(C)CN1CCCCc2nc(C)c(C)cc21` (stereo not given): the composite z-score in test [1] is 0.56; in test [3], 0.0379; in test [4], -0.14; in test [5], 0.209; in test [6], 0.789; in [7], 0.154. Also, the composite z-score is 1.28 in test [8], 0.308 in test [9] and 1.05 in [10]. Moreover, the composite Z-score in test [2] is 0.766 (inactive).

With `CCOC(=O)C[C@H]1[C@H](OC(=O)c2ccc(C(=O)c3ccccc3)cc2)[C@@H](NC(=O)c2ccc(-c3ccccc3)cc2)c2cc(OCCCO)ccc2N1C(=O)c1ccc2ccccc2n1`, the composite z-score in test [1] is 0.0279; in test [3], 0.0084; in test [4], -0.101; in test [5], 0.0886; in [6] it was 0.71; in [7] it was -0.142. Besides, the composite z-score in test [8] is 1.31; in test [9], 0.611; in [10] it was 0.844. The composite Z-score in test [2] is 0.228 (inactive).

For `C#CCCCON=C1C[C@@H](O)[C@@H](O)[C@@H]2[C@@H]3C(=O)N(c4cccc(Oc5ccccc5)c4)C(=O)[C@@H]3CC[C@@H]12`, the composite z-score is 0.487 in test [1]; -0.0311 in test [3]; -0.244 in test [4]; 0.256 in test [5]; 1.77 in test [6]; -0.164 in test [7]. The composite z-score in [8] is 1.32; in test [9], -0.0255; in test [10], 0.884. Moreover, the composite Z-score in test [2] is 0.154 (inactive).

Take `COCCOC(=O)N1C(=O)[C@@]2(c3ccccc31)[C@H](C(N)=O)[C@H]1C(=O)O[C@H](c3ccccc3)[C@H](c3ccccc3)N1[C@@H]2c1ccccc1OCCO`: the composite z-score in [1] was 0.834; in test [3], 0.198; in [4], 0.0959; in [5], 0.749; in test [6], 2.02; in test [7], 1.06. The composite z-score was 1.3 in test [8], 0.522 in test [9] and 1.15 in [10]. Further, in test [2], the composite Z-score was 0.839 (inactive).
